Bioassay records (PubChem BioAssay)
Rows were chosen to be rich in hits. Some 5.7% of all compounds tested hit in one or more screens of this group.
D3 ag: activates the human D3 dopamine receptor; P35462; D3R DiscoveRx beta-arrestin cells, luminescence, 90 min; max activation, %; hit rate 0.58% among 410,000; AID 652048; in the data active = max activation above about 30%; note: 0% is about no effect
Target sequence (P35462 whole entry, looked up): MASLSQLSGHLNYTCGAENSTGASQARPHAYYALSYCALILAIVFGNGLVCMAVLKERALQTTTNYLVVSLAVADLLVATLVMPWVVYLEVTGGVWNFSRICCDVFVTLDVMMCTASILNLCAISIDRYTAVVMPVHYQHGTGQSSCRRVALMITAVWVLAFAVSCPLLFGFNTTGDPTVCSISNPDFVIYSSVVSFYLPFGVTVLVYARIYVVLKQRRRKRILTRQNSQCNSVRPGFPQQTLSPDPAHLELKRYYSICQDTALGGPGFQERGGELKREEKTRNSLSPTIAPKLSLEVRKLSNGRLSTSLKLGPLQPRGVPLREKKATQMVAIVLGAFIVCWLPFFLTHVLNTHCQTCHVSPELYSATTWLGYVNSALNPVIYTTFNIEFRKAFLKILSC
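Cells at 1500/well, incubated overnight, then treated with pinned compounds (dopamine as control) for 90 min at 37 degrees C. DiscoveRx reagent added for 30 - 60 minutes at room temperature; luminescence read.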
GLP-1R inv ag: inverse agonists of human GLP-1 receptor; hit rate 1.6% among 410,000; P43220; HEK293 GLP-1R CRE-luciferase, luminescence, 24 h; GLP-1R form is constitutively active; Potency, µM (highest dose often 38.3 µM), without a hit: at the top dose activity change, negative = inhibition, actives largely listed as inhibitors; note: potency is the fitted concentration of half-maximal effect; % is set by controls: 0 for no effect and ±100 for the full control effect; nearly all actives have a fitted effect of over 55% in size
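HEK293 cells stably co-expressing a cAMP-responsive luciferase reporter and constitutively active GLP-1R were seeded, incubated 12 h, then exposed to compounds for 24 h at 37 C. Luminescence was read 12 min after detection reagent; inverse agonists lower signal.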
DRD3 antagonist: D3 dopamine receptor (human) antagonism | max response, negative = inhibition, % | hit rate 2.5% among 360,000 | D3R cells, DiscoveRx beta-arrestin luminescence, antagonist mode; active compounds read low | P35462; in the data active = max response below about -50%; inconclusive = no clear call, values can overlap the other calls; note: % is set by controls: 0 for no effect and ±100 for the full control effect
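Cells expressing the human receptor were seeded at 1500 cells/well, incubated overnight at 37 degrees C in 5% CO2, then exposed to library compounds with dopamine controls for 90 minutes at 37 degrees C before luminescent detection.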
GLP-1R agonist: activates the human GLP-1 receptor; HEK293 GLP-1R CRE-luciferase, luminescence, 4-6 h; cells express a hypersensitive GLP-1R form; AID 624172; hit rate 0.007% among 380,000; Potency, µM (doses to about 45.6 µM), inactives show top-dose activation, usual class: activators; note: potency is the fitted concentration of half-maximal effect; % of control where 0% means no effect
ClpP mod: qHTS Assay for Activators of ClpP. purified B. subtilis ClpP, FRET peptide cleavage, 20 min. ATP-dependent Clp protease proteolytic subunit (Bacillus subtilis (strain 168)), P80244. Potency, µM (highest dose often 57.5 µM), for inactives: at the highest dose activity change, negative = active. hit rate 1.9% among 340,000. AID 651965, 2013; active = well fitted falling curve with a large enough effect; inconclusive = small, poorly fitted or top-dose-only effect; inactive = no such curve, though single readings can be large or run the other way; note: potency is the fitted concentration of half-maximal effect; the source files actives as falling curves though it sought activators and does not explain the sign; nearly all actives have a fitted effect of over 65% in size
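FRET quenching reversal measured ClpP activation: 10 microg/mL B. subtilis ClpP at pH 8 with the FRET-FV decapeptide, read at 430 nm after 320 nm excitation. The 20-min minus 0-min signal was scaled between DMSO/no-enzyme wells and ADEP (5.8 microM final).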
GLP1R cytotox: cytotoxicity counter-screen for GLP-1 receptor inverse agonists | HEK293 cAMP-luciferase reporter cells, luminescence, 24 h | Potency, µM (titrated, usually from 38.3 µM), for inactives: top-dose activity change, negative = inhibition, hits mostly inhibitors | hit rate 0.13% among 410,000 | AID 624418;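 note: loss of luciferase light is scored as toxicity; potency is the fitted concentration of half-maximal effect; % is set by controls: 0 for no effect and ±100 for the full control effect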
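To flag toxic compounds, the library was rerun on cells for 24 hr at 37 deg C and 5% CO2. Viability-linked luminescence was captured 12 min after adding luciferase detection reagent.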
Starred values were filed as active, the others as inactive; i = inactive; ? = inconclusive; . = no result shown. Unless noted, calls come from the whole dose curve; as a rule, active = well fitted curve in the direction sought with a large enough effect; inconclusive = small, poorly fitted or top-dose-only effect, or another doubt; inactive = no such curve, though single readings can be large; an effect the other way counts as inactive or inconclusive.

SMILES | D3 ag | GLP-1R inv ag | DRD3 antagonist | GLP-1R agonist | ClpP mod | GLP1R cytotox
CC(C)CC1NC(=O)N(CC(=O)Nc2ccc(OCc3ccccc3)cc2)C1=O (stereo not given) | 6 | 11µM* | 15 | 4% | . | -11%
O=C(Nc1ccccc1Cl)C1C2CCC3C(CCC21)C3(Cl)Cl (stereo not given) | 4 | 10% | 0 | 7% | -1% | 2%
CC1CCC/C(=C\Nc2ccccc2C(=O)O)C1=O (stereo not given) | 21 | 10% | -9 | -8% | 22µM* | 11%
CCOc1cccc(N2CCN(CCNC(=O)Nc3ccc(C)cc3)CC2)c1C | 59* | ? | ? | 8% | 1% | -22%
COc1cc2[nH]c(=O)n(Cc3ccc(C(=O)NCCCN4CCN(C)CC4)cc3)c(=O)c2cc1OC | -4 | -4% | 15 | -8% | 25µM* | -1%
CCOC(=O)COc1ccc(Br)cc1/C=C/c1[nH]c(=O)[nH]c(=O)c1[N+](=O)[O-] | 3 | 10µM* | -14 | -6% | . | ?
COC(=O)c1sc2cnccc2c1N | 11 | 15% | 5 | -8% | 14µM* | 143%
COc1ccc(N2CCN(C(=O)CSc3nc(-c4ccc(C(C)C)cc4)no3)CC2)cc1 | -25 | -11% | . | . | 0% | -6%
COc1cccc(C(=O)NC2CC3CCCC(C2)N3CC(=O)Nc2ccc(N(C)C)cc2)c1 (stereo not given) | -2 | ? | 8 | -6% | 0% | -11%
CC1(C(=O)NCc2cccs2)CCN1C(=O)Cc1ccc(Cl)cc1Cl (stereo not given) | -6 | -8% | -20 | -3% | 2% | 0%
CCCCCc1ccc(-c2cn(Cc3ccc4c(c3)C(=O)c3ccccc3C4=O)nn2)cc1 | . | . | . | . | 0% | .
COC(=O)c1cc(C(=O)N2CCN(c3ccccc3OC)CC2)cc([N+](=O)[O-])c1 | 7 | 1µM* | -14 | 22% | . | ?
COC(=O)[C@H]1[C@H]2C[C@H]3c4[nH]c5ccccc5c4CCN3C[C@H]2CC[C@@H]1O | -94 | -13% | -132* | -4% | -4% | 1%
O=C(Nc1ccc(Br)cc1)c1cc(Br)c(Br)s1 | -12 | . | . | 0% | . | .
N#Cc1nc(Cc2ccccc2)oc1NCc1cccnc1 | 5 | 58% | -1 | 13% | 28µM* | -1%
CCOc1ccccc1CNC(=O)CCCN1C(=O)COc2ccc(C)cc21 | -8 | -30% | . | . | 0% | 6%
N#C[C@@H]1C[C@@H]2C[C@@H]2N1C(=O)[C@@H](N)C12CC3CC(CC(O)(C3)C1)C2 | -24 | . | . | . | . | .
Cc1ccc(-c2cc(C(=O)N3CCN(c4ccccc4O)CC3)c3ccccc3n2)o1 | 22 | ? | 56 | 5% | 3% | 5%
CC(C)c1ccc(S(=O)(=O)c2n[nH]n3c2nc(=O)c2ccccc23)cc1 | -1 | 0% | -9 | -11% | 25µM* | -3%
COc1ccc2nc3c(cc2c1)c(NC(=O)C1CCCO1)nn3CC(C)C (stereo not given) | 2 | ? | 8 | 9% | 22µM* | i
Cc1ccc2cccc(NC(=O)C(C)Oc3ccc(Cl)cc3Cl)c2n1 (stereo not given) | -1 | 11% | . | . | ? | 4%
O=C(CSc1ccc2ccccc2c1)NCCc1ccc(O)c(O)c1 | 69* | 35% | 12 | 12% | . | -4%
Cc1cc(N2CCN(C)CC2)ccc1NC(=O)c1ccc(-c2ccc(Cl)cc2)o1 | -10 | 11µM* | -20 | 12% | . | ?
CC1CCN(CCCn2c(=S)[nH]c3ccccc3c2=O)CC1 | -17 | -23% | -15 | 0% | 1% | -18%
CCOc1ccc(-c2nc(C#N)c(NC3CC3)o2)cc1 | 1 | 0% | -6 | -5% | 7.1µM* | -3%
CCn1cc(C(=O)NCCCN2CCC(C)CC2)c(=O)c2cc(S(=O)(=O)N(C)C3CCCCC3)ccc21 | -5 | 10µM* | -3 | 7% | -2% | ?
